Screens as filed in PubChem BioAssay.
Hits are enriched below; roughly 3.1% of the tested compounds scored in any of these assays.
p53null 32C kill: p53 null cell cytotoxicity, permissive temperature. H1299-neo p53 null cells, ATP luminescence, 24 h, 32C. Potency, µM (top dose mostly 46.1 µM), for the others: at the highest dose activity change, negative = cytotoxicity, usual class: cytotoxic. 55,000 compounds, 0.62% hits;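 also: 0% = DMSO only and -100% = full killing by 100 µM tamoxifen; nearly all actives have a fitted effect of over 55% in size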
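H1299-neo, 600 cells/well; overnight 37C; cpd up to 46 uM, 24 h at 32C; ATPlite luminescence after 20 min RT; normalized to DMSO (0%) and tamoxifen 100 uM (100% kill); Hill-fit AC50.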
PMP22 txn: modulators of PMP22 gene transcription in S16 Schwann cells; S16 Pmp22-F2sN Schwann cells, FLuc/NLuc coincidence luminescence, 24 h; Potency, µM (titrated, usually from 57.5 µM), for the others: top-dose activity change, negative = inhibition, usual class: inhibitors; 43,000 compounds, 2% hits; AID 1508649; active = clear falling dose curves in both reporters; inconclusive = both reporters move, but less clearly or upward; inactive = either reporter flat; the % is the NLuc reporter signal
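Luminescent read-out of sequential FLuc and NLuc signals from a reporter embedded in the Pmp22 3' UTR of S16 Schwann cells, taken after 24 h compound exposure at 37C; compounds reducing both signals score as inhibitors of expression.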
S16 F2sN tox: toxic to S16 Pmp22-F2sN Schwann cells; 43,000 compounds, 0.48% hits; S16 Pmp22-F2sN Schwann cells (luciferase reporters placed in the Pmp22 gene) viability, CellTiter-Glo, 24 h; Potency, µM (top dose mostly 57.5 µM), inactives show at the highest dose activity change, negative = cytotoxicity, hits mostly cytotoxic; also: nearly all actives have a fitted effect of over 65% in size
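Rat S16 Schwann reporter line, 24 h treatment with library compounds delivered at 23 nL per well. Cell viability by CellTiter-Glo luminescence.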
SKOV3 invasion: ovarian cancer metastasis inhibition, 3D TME model. 46,000 compounds, 0.1% hits. AID 1963576. SKOV3ip1-GFP adhesion/invasion on 3D omental model, fluorescence. Potency, µM (titrated, usually from 45.8 µM), without a hit: top-dose activity change, negative = inhibition, hits mostly inhibitors;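 also: plate controls were DMSO wells for no effect and tomatine positive control wells for full effect; nearly all actives have a fitted effect of over 65% in size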
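Primary human omental fibroblast/mesothelial 3D culture pre-formed 48 h. SKOV3ip1-GFP cells added with compounds (0.36-46 umol/L), incubated 2 h RT/16 h 37 C, fixed; GFP cells quantified at 488/509 nm.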
pS6 MEF inh: mTORC1 pathway inhibition measured by phospho-rpS6 | Tsc2-/- p53-/- MEF, phospho-rpS6 immunofluorescence/PI, 24 h | Potency, µM (top dose mostly 38.3 µM), without a hit: at the top dose activity change, negative = inhibition, hits mostly inhibitors | 44,000 compounds, 0.78% hits | AID 493208;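 also: plate controls were DMSO for no effect and rapamycin for full effect; nearly all actives have a fitted effect of over 50% in size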
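Compounds act on Tsc2-/-, p53-/- fibroblasts carrying an empty vector for 24 h before fixation and dual staining for phospho-S6 and DNA (propidium iodide). Values are percentages of cells above a rapamycin-defined pS6/PI threshold.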
p53null 39C kill: selectivity test: cytotoxicity in p53 null cells, nonpermissive temperature; H1299 p53-null (neo) cells, 39C, ATPlite viability, 24 h; Potency, µM (top dose mostly 46.1 µM), for inactives: top-dose activity, negative = cell killing, most hits filed as cytotoxic; 55,000 compounds, 0.97% hits; AID 904;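 also: 0% = DMSO only and -100% = full killing by 100 µM tamoxifen; nearly all actives have a fitted effect of over 50% in size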
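ATP-luminescence viability readout (ATPlite, 20 min RT) after 24 hr compound treatment at 39C of H1299-neo or H1299-p53A138V cells; titration up to 46 uM; normalized to DMSO and 100 uM tamoxifen; Hill-fit AC50.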
An asterisk follows results filed as active; i = inactive; ? = inconclusive; / = not tested or not shown. Unless noted, calls follow the shape of the dose curve; as a rule, active = well fitted curve in the direction sought with a large enough effect; inconclusive = small, poorly fitted or top-dose-only effect, or another doubt; inactive = no such curve, though single readings can be large; an effect the other way counts as inactive or inconclusive. Unless noted, % is scaled to controls: 0 for no effect and ±100 for the full control effect; potency is read from the fitted curve at half-maximal effect.

SMILES	p53null 32C kill	PMP22 txn	S16 F2sN tox	SKOV3 invasion	pS6 MEF inh	p53null 39C kill
CNC(=O)CN1CCC(Oc2cc3c(Nc4cccc(Cl)c4F)ncnc3cc2OC)CC1	/	/	/	-20.6%	/	/
Cc1ccc(Nc2ncnc3c2nc2n3CCCC2)c(Br)c1	?	-4.1%	-5.3%	-5.9%	-1.4%	11.2µM*
O=C(/C=C/Nc1ccccc1C(=O)O)c1cccs1	35.5µM*	/	/	/	/	/
CC(=O)O[C@H]1C[C@@H]2CC[C@H]3[C@H]4C[C@H]([N+]5(C)CCCCC5)[C@@H](OC(C)=O)[C@@]4(C)CC[C@@H]3[C@@]2(C)C[C@H]1[N+]1(C)CCCCC1	/	/	/	14.9%	/	/
COc1cc([C@@H]2c3cc4c(cc3[C@@H](O[C@@H]3O[C@@H]5CO[C@@H](C)O[C@@H]5[C@H](O)[C@@H]3O)[C@H]3COC(=O)[C@H]23)OCO4)cc(OC)c1O	/	/	/	-12.2%	/	/
Cc1ccc(Cc2c(C)nc3c(-c4ccccc4)c(C)[nH]n3c2=O)cc1	/	?	?	27.0%	1.8%	/
Cn1c(=O)c(F)c(Nc2ccc(I)cc2F)c2c(=O)n(C[C@@H](O)CO)cnc21	/	/	/	1.6%	/	/
CC(=O)N1c2ccc(S(=O)(=O)NCC3CCC(C(=O)Nc4ccc(F)cc4)CC3)cc2CC1C (stereo unspecified)	16.4%	?	14.1µM*	-2.6%	-8.0%	14.6%
O=C(N/N=C\c1cc(Cl)ccc1O)c1ccc(S(=O)(=O)N2CCCCC2)cc1	7.08µM*	/	/	/	/	/
O=C(CCS(=O)(=O)c1cc(Br)cc2c1N(C(=O)C1CC1)CC2)N1CCN(c2ccc(F)cc2)CC1	8.0%	?	-25.0%	16.3%	-12.0%	-8.5%
CC(=O)O[C@@]12CO[C@H]1C[C@H](O)[C@@]1(C)C(=O)[C@H](O)C3=C(C)[C@@H](OC(=O)C(O)[C@@H](NC(=O)OC(C)(C)C)c4ccccc4)C[C@@](O)([C@@H](OC(=O)c4ccccc4)[C@@H]21)C3(C)C (stereo partly specified)	/	/	/	0.6%	/	/
Cc1cc(=O)n2nc(N3CCC(C(=O)Nc4ccc(Br)c(C)c4)CC3)sc2n1	9.3%	15µM*	1.3%	i	-1.6%	-6.1%
Cc1nnc(N2CCC(C(=O)NCc3ccc(F)cc3)CC2)c2nn(-c3ccc(Cl)cc3)c(C)c12	-11.0%	?	-22.5%	?	-7.5%	-12.3%
CCCCS(=O)(=O)c1oc(-c2cccs2)nc1S(=O)(=O)c1ccc(F)cc1	22.5%	3.03µM*	2.82µM*	?	2.07µM*	55.2%
Cc1nc2c(-c3ccccc3)c(C)[nH]n2c(=O)c1Cc1ccc(Br)cc1	/	9.46µM*	10µM*	?	?	/
Cc1ccccc1C(=O)Nc1cccc(NC(=O)c2ccc(C(C)(C)C)cc2)c1	12.6µM*	?	-21.6%	?	8.5%	?
CCn1cc(C(=O)NCCc2ccc(C)cc2)c(=O)c2cc(S(=O)(=O)N3CCCCC3)ccc21	17.2%	-7.8%	7.8%	i	-14.5%	4.0%
CCc1nnc(NC(=O)c2nc(S(=O)(=O)Cc3cccc(C)c3)ncc2Cl)s1	53.5%	9.46µM*	?	12.6µM*	11.7µM*	?
COC(=O)c1cc(NC(=O)Cn2ncc3c([nH]c4ccccc43)c2=O)cc(C(=O)OC)c1	-6.0%	10.9%	6.7%	-0.5%	1.8%	-4.1%
CCOc1ccc(NC(=O)CN(C)S(=O)(=O)c2ccc3[nH]c4c(c3c2)CCCC4)cc1	12.9%	17µM*	?	5.8%	-0.3%	-28.6%
CO[C@H]1C[C@@H]2CC[C@@H](C)[C@@](O)(O2)C(=O)C(=O)N2CCCC[C@@H]2C(=O)O[C@H]([C@H](C)C[C@@H]2CC[C@H](OCCO)[C@H](OC)C2)CC(=O)[C@H](C)C=C(C)[C@@H](O)[C@@H](OC)C(=O)[C@H](C)C[C@H](C)C=CC=CC=C1C	/	/	/	10.9%	/	/
CC(C)c1cc(C(=O)N2Cc3ccc(CN4CCN(C)CC4)cc3C2)c(O)cc1O	/	/	/	4.7%	/	/
Cc1ccc(Cl)cc1N1CCN(C(=O)c2ccc(CS(=O)c3ccccc3)o2)CC1 (stereo unspecified)	7.4%	10.3µM*	?	i	?	-4.8%
CCN(CC)CCNC(=O)c1ccc2c(=O)n3nc(Nc4ccccc4OC)sc3nc2c1	-19.4%	?	10.8%	i	-0.4%	?
CCS(=O)(=O)c1ccccc1C(=O)Nc1ccc(-c2nc3ccccc3s2)cc1	-3.6%	-13.8%	13.5%	i	10.9%	-14.8%
SMILES	p53null 32C kill	PMP22 txn	S16 F2sN tox	SKOV3 invasion	pS6 MEF inh	p53null 39C kill
Cc1ccc(S(=O)(=O)C(CNS(=O)(=O)c2cc(F)ccc2F)c2cccs2)cc1 (stereo unspecified)	5.3%	?	20µM*	-4.8%	-0.1%	?
COc1ccc(S(=O)(=O)c2c(Nc3ccccc3F)sc(C(=O)c3cccc(OC)c3)c2N)cc1	17.0%	4.01µM*	?	?	-26.7%	3.3%
COc1ccc(C(=O)NCC(c2cccnc2)N2CCN(c3ccc(F)cc3)CC2)cc1OC (stereo unspecified)	-11.0%	/	/	/	/	-0.5%
Cc1cc(Nc2ncc3c(n2)N(C)C(=O)N(c2cc(NC(=O)c4cccc(C(F)(F)F)c4)ccc2C)C3)n(C)n1	/	/	/	1.7%	/	/
CCN1CCOC(=O)C1CC(=O)Nc1ccc(C)c(Cl)c1 (stereo unspecified)	/	?	?	i	?	/
Cc1ccccc1CCNC(=O)c1ccc2c(c1)nc1n2CCOC1	7.94µM*	6.9%	-1.6%	3.1%	0.1%	3.16µM*
CCCCNC(=O)c1cc(-c2ccc(OC)cc2)nc2n[nH]c(-c3cccc([N+](=O)[O-])c3)c12	0.7%	?	15.8µM*	-3.8%	-5.4%	14.9%
CCc1ccc(CNC(=O)C2CCCN(c3nnc(C)c4c(C)n(-c5ccccc5)nc34)C2)cc1 (stereo unspecified)	-24.1%	?	?	?	-3.3%	15.8µM*
CCc1ccc(C2=CC(c3cccc(C)c3)n3c(nc4ccccc43)N2)cc1 (stereo unspecified)	10µM*	?	?	-6.9%	-4.3%	10µM*
CC(C)(C)c1cnc(CSc2cnc(NC(=O)C3CCNCC3)s2)o1	/	/	/	12.2%	/	/
COc1cccc(-c2ccc(NC(=O)C3=C(C(=O)O)CCC3)c(F)c2)c1	/	/	/	11.3%	/	/
CC(=O)N1c2ccc(S(=O)(=O)NCC3CCC(C(=O)Nc4ccccc4C)CC3)cc2CC1C (stereo unspecified)	-3.4%	-27.0%	-8.4%	9.8%	-25.7%	-9.1%
C[C@@H]1COC(Nc2ccc3ncnc(Nc4ccc(OCc5nccs5)c(Cl)c4)c3c2)=N1	/	/	/	-22.2%	/	/
Cc1nc2c(C(=O)NCCc3ccccc3)c[nH]n2c(=O)c1Cc1ccc(F)cc1Cl	12.6µM*	?	8.8%	8.1%	-14.5%	?
CCN(CCCNC(=O)c1cc2c(=O)[nH]c3ccc(C)cc3c2s1)Cc1ccccc1	?	?	?	?	18.5µM*	?
O=C(NC1CCNCC1)c1[nH]ncc1NC(=O)c1c(Cl)cccc1Cl	/	/	/	19.2%	/	/
COc1ccc(CC(=O)Nc2sc3c(c2C(=O)Nc2ccc(C)cc2)CCCCC3)cc1	8.8%	?	-19.5%	i	7.9%	-25.7%
CCOc1ccc(NC(=O)NCCN2CCN(c3cc(Cl)ccc3C)CC2)cc1	8.4%	?	-7.5%	9.2%	-11.4%	-11.2%
